PubChem BioAssay AID2551 (National Center for Advancing Translational Sciences (NCATS), 2010)
The whole screen tested about 310,000 compounds, of which about 17,000 (5.5%) were called active. Another 11% or so got no clear call; they are omitted. Calls come from the whole dose curve; as a rule, active = well fitted inhibition curve with a large enough effect; inconclusive = small, poorly fitted or top-dose-only effect, or effect the other way; inactive = no such curve, though single readings can be large or run the other way. The entries come from a sample that favours actives as a whole.

Target: Nuclear receptor ROR-gamma (Mus musculus) (UniProt P51450)
Assay: qHTS for inhibitors of ROR gamma transcriptional activity; note: nearly all actives have a fitted effect of over 60% in size
Conditions: Drosophila S2 Gal4-RORgamma UAS-luciferase reporter, 20 h; series mostly up to 53.6 µM; activity change, negative = inhibition: at the top concentration
Method in brief: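 Stably transfected Drosophila Schneider cells are the test system, with ROR gamma fused to Gal4 and luciferase under UAS control; luminescence is read after 20 hr of 700 uM copper sulfate induction at ambient temperature.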
% is set by controls: 0 for no effect and ±100 for the full control effect; potency is the fitted concentration of half-maximal effect.

Chain of Nuclear receptor ROR-gamma (Mus musculus) (P51450 whole entry, looked up): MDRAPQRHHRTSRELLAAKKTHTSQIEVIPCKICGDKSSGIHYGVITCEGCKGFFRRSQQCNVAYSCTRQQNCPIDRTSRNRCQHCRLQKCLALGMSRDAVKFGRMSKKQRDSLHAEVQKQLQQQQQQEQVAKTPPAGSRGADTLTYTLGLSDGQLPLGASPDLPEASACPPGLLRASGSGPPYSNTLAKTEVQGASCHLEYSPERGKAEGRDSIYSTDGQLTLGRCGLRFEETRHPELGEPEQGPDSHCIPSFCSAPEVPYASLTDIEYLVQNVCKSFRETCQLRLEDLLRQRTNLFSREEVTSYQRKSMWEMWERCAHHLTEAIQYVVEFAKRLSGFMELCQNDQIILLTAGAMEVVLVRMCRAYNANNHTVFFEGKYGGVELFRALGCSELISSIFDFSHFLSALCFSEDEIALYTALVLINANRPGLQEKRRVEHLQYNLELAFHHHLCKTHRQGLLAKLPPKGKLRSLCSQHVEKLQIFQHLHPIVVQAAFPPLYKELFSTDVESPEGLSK

SMILES | activity change, negative = inhibition | Potency
COc1ccc(S(=O)(=O)N(C)CC(=O)N2CCCC2)cc1 | -15.8% [at 1.91 µM] (inactive) | 
CCn1cc(/C=C(\NC(=O)c2cc(OC)c(OC)c(OC)c2)C(=O)N2CCN(C)CC2)c2ccccc21 | 0.404% (inactive) | 
CC1(c2ccc(Cl)cc2)NC(=O)N(CC(=O)c2ccc3c(c2)OCO3)C1=O (centres undefined) | 9.33% (inactive) | 
CC(=O)Nc1c2c(nn1-c1ccc(C)cc1C)CS(=O)C2 (centres undefined) | -12.4% (inactive) | 
CCN(CC(=O)N1CCCC1)S(=O)(=O)c1ccc(F)cc1 | -29.5% (inactive) | 
COc1cc(/C=N/NC(=O)Cc2ccccc2)cc(OC)c1OC | 0.299% (inactive) | 
CC(=O)OCC(=O)[C@@]1(O)CCC2C3CCC4=CC(=O)CC[C@@]4(C)[C@]3(F)C(O)C[C@]21C (some centres undefined) | 24.6% (inactive) | 
COc1ccc(Cl)cc1C(=O)NNC(=S)NC1CCCC1 |  | 11.2 µM (active)
C=CCn1c(-c2sc(-c3ccccc3)nc2C)n[nH]c1=S |  | 2.51 µM (active)
CC(NC(=O)C1CCCN(S(=O)(=O)c2ccc(-n3cnnn3)cc2)C1)c1ccc(F)cc1 (centres undefined) | -2.24% (inactive) | 
O=C(Cn1ccc2cc(S(=O)(=O)N3CCCC3)ccc21)NCc1ccccc1 | 4.66% (inactive) | 
c1ccc(-c2cc(-c3ccccc3)[nH]n2)cc1 | 14.3% (inactive) | 
Cc1cc(C)c(C2C3=C(Nc4c2c(C)nn4-c2ccccn2)c2ccccc2C3=O)c(C)c1 (centres undefined) |  | 2.51 µM (active)
Cn1nccc1C(=O)NC1CCCc2c1cnn2-c1ccc(F)cc1F (centres undefined) | -27% (inactive) | 
Cc1ccc(C(=O)N/C(=C\c2ccc(F)cc2)C(=O)NCCN2CCOCC2)cc1 | -1.59% (inactive) | 
O=c1c2ccccc2nc2n1C1(CCCCC1)Cc1ccccc1-2 | 13.3% (inactive) | 
C/C(N)=C(/C#N)C(=O)COC(=O)C1=NN(c2ccccc2)C(=O)CC1 | 10.9% (inactive) | 
Cc1nc(-c2ccc(Cl)cc2)sc1C(=O)CBr |  | 5.01 µM (active)
CC1CCN(C(=S)c2ccc(-c3ccc(Cl)cc3Cl)o2)CC1 |  | 15.8 µM (active)
Cc1ccc(S(=O)(=O)N2CCOCC2)cc1C(=O)NC(=S)N(Cc1ccccc1)C(C)C |  | 1.26 µM (active)
Cc1[nH]n(C(N)=S)c(=O)c1N=Nc1ccc(Cl)cc1Cl |  | 0.562 µM (active)
COc1ccc(C)cc1NC(=O)CNCc1cccs1 | 26.6% (inactive) | 
Cc1ccc(C)c2[nH]c(=O)c(CCNC(=O)c3cccs3)cc12 | -1.69% (inactive) | 
O=C(N/N=C/c1ccccn1)c1cccnc1 | -45.9% (inactive) | 
O=C(Nc1cccc2cccnc12)c1cccc(N2C(=O)CCC2=O)c1 | 22.7% (inactive) | 
O=C(NC(=S)Nc1ccc(Cl)cc1Cl)C1CC1 |  | 5.01 µM (active)
Cc1ccc(NC(=S)NCCc2ccc(Cl)cc2)c(C)c1 |  | 2.82 µM (active)

SMILES | activity change, negative = inhibition | Potency
CC(=O)N/N=C/c1cc2c(cc1[N+](=O)[O-])OCO2 | -16.9% (inactive) | 
COc1ccccc1N(CC(=O)NC1CCCC1)C(=O)C1(C)CC(=O)N=C2C=CC(C)=CN21 (centres undefined) | -3.48% (inactive) | 
COC(CNC(=O)c1ccc2c(c1)ncn2-c1cc(C)cc(C)c1)OC | 9.19% (inactive) | 
Cc1ccc(S(=O)(=O)N(Cc2ccccc2)c2ccccn2)cc1[N+](=O)[O-] | 34.1% (inactive) | 
O=c1c2ccccc2[nH]c(=S)n1CCN1CCC(=C(c2ccc(F)cc2)c2ccc(F)cc2)CC1 |  | 11.2 µM (active)
O=C(O)c1cc(S(=O)(=O)N(Cc2ccccc2)c2cccc(C(F)(F)F)c2)ccc1Cl | 10.3% (inactive) | 
COc1cccc(NC(=S)NC(=O)c2c(Cl)c(C)nn2C)c1 |  | 3.55 µM (active)
CCOC(=O)N1CCN(C(=O)C(=O)Nc2sc3c(c2C#N)CC(C)(C)OC3)CC1 | 9.29% (inactive) | 
Cc1ccc(NC(=O)Cn2nnc(C(=O)NCc3ccco3)c2N)c(C)c1 | -22.2% (inactive) | 
CC(C)c1ccc(NC(=O)NC2CCCCC2)cc1 | 2.06% (inactive) | 
CCOc1ccc(NC(=O)c2ccc(NC(=O)C3CCCO3)cc2)cc1 (centres undefined) | -12.3% (inactive) | 
O=C(NCc1cc(F)cc(C(F)(F)F)c1)C1CCC(=O)N(C2CCCC2)C1 (centres undefined) | 38.2% (inactive) | 
Cc1ccc(Nc2ccccc2N)cc1 |  | 11.2 µM (active)
CN(C)CCn1c(=S)[nH]c2ccc(Cl)cc2c1=O |  | 10 µM (active)
CCOc1ccc(C)cc1S(=O)(=O)NC1CCCCCC1 | 1.67% (inactive) | 
Cc1nn(C(C)C(=O)NCCC2=CCCCC2)c(=O)c2nn(-c3ccccc3)c(C)c12 (centres undefined) | -18.5% (inactive) | 
Cn1cccc1/C=N/NC(=O)CNc1cccc2ccccc12 | 1.27% (inactive) | 
Cc1cccc2c1cnn2C(=O)CCC(=O)NC1CCCCC1 | 11.6% (inactive) | 
O=C(O)c1ccccc1-c1ccccc1C(=O)Nc1ccccc1Br | -14.5% (inactive) | 
NC(=O)c1cc2ccccc2o/c1=N/NC(=O)c1cccc(F)c1 | 0% (inactive) | 
Cn1c(CO)cnc1SCc1ccccc1 | 17.6% (inactive) | 
CCC(C)C(NC(=O)C1CCC(=O)N1C(=O)OCc1ccccc1)C(=O)NC(C(=O)N1CCCC1C(N)=O)C(C)CC (centres undefined) | 22.4% (inactive) | 
CC(NC(=O)COc1ccc(-c2ccccc2)cc1)C1CCCO1 (centres undefined) | -0.806% (inactive) | 
Cn1cc(CCC(=O)NC2CC2)c2ccccc21 | -22.2% (inactive) | 
CCCc1ccc(OCC(O)CN2CCN(C(=O)OCC)CC2)cc1 (centres undefined) | 16.4% (inactive) | 
Cc1ccc(C)c(C(=O)N2CCC(n3nccc3NC(=O)C3CC3)CC2)c1 | 4.12% (inactive) | 
CCOC(=O)c1c(NC(=O)c2ccc(Br)o2)sc2c1CCCC2 | -18.3% (inactive) | 

SMILES | activity change, negative = inhibition | Potency
COc1ccc(C(=O)/C=C/Nc2ccccn2)cc1 |  | 3.55 µM (active)
O=C(CNC(=O)c1ccc(Br)o1)NCC1CCCO1 (centres undefined) | -16% (inactive) | 
CCCCCc1c(C)nc(N2CCN(Cc3ccc4c(c3)OCO4)CC2)[nH]c1=O | -4.87% (inactive) | 
COc1cc(CCC(=O)N2CCN(c3ccccc3Cl)CC2)cc(OC)c1OC | 19% (inactive) | 
CCOc1cc(C2C(C(=O)c3ccco3)=C(O)C(=O)N2Cc2ccccc2)ccc1O (centres undefined) | -17.1% (inactive) | 
O=C(NNC(=S)Nc1ccccc1)c1cccc(S(=O)(=O)N2CCOCC2)c1 | -23.5% (inactive) | 
CC(C)c1ccc2oc(=O)cc(CN3CCN(Cc4ccccc4)CC3)c2c1 | 8.06% (inactive) | 
COc1ccc(/C=C/NC(=O)c2ccc(OC)cc2)cc1 | -26.7% [at 10 µM] (inactive) | 
CCN(CC)C(=O)N(CC)Cc1ccccc1 | -2.25% (inactive) | 
Cn1c(CC(=O)Nc2ccccc2)nnc1SCC(=O)c1ccccc1 |  | 3.55 µM (active)
Cc1cc(=O)oc2c(C)c(OCC(=O)NCCN3CCOCC3)ccc12 | -6.37% (inactive) | 
Cn1cc(/C=C/c2nc3ccccc3c(=O)n2-c2cccc([N+](=O)[O-])c2)c2ccccc21 | 0.991% [at 10 µM] (inactive) | 
COc1ccc(-c2csc(NC(=O)c3ccc(N4C(=O)CCC4=O)cc3)n2)cc1OC | -0.539% (inactive) | 
Fc1ccc2nc(Nc3nc4c(s3)CCCC4)sc2c1 |  | 3.16 µM (active)
Cc1ccc(NC(=O)Nc2ccccc2)c(Br)c1 | -14.6% (inactive) | 
O=c1c2cc(Br)ccc2nc(-c2cccc(Cl)c2)n1O |  | 12.6 µM (active)
CC(=O)Oc1cccc(C(=O)Nc2ccccc2NC(=O)c2cccc(OC(C)=O)c2)c1 | 17.2% (inactive) | 
CCC(C)C(=O)Nc1ccccc1N1CCN(c2ccc(F)cc2)CC1 (centres undefined) | -20.4% [at 1.91 µM] (inactive) | 
O=S(=O)(NCC1CC1)c1ccc(F)c(Cl)c1 | 18.8% (inactive) | 
CC(NC(=O)Nc1ccccc1)C(c1cccs1)N1CCN(c2ccccc2)CC1 (centres undefined) | -10.2% (inactive) | 
CCOC(=O)Cn1c(SC)nc2sc3c(c2c1=O)CC(C)(C)OC3 | 5.51% (inactive) | 
COc1ccc(N2CCC(CNC(=S)Nc3c(C)cccc3C)C2)cc1 (centres undefined) |  | 0.891 µM (active)
COc1cccc(C(C(=O)NC2CCCC2)N(C(=O)c2ccco2)c2cccc(C(C)=O)c2)c1OC (centres undefined) | 27% (inactive) | 
Cc1cc(C)c(OCC(=O)N/N=C/c2ccco2)c(C)c1 | -10.1% (inactive) | 
c1csc(-c2nc(-c3ccncc3)no2)c1 | -25.3% (inactive) | 
